The record followed here is PubChem BioAssay.

As usually defined, the inhibition is the drop in the measured response relative to a control, in per cent.

The source made the active and inactive calls.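 Rule for the calls, unless noted: active = response below a set limit, under 55% cells CD8-positive and vesicle-bound, and CD8 cells' 90th-percentile brightness under 279; inactive = the rest.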

Assay [1] can be described thus: inhibitors of CD8+ T cell-vesicle binding, pilot screen, LFA-1/ICAM-1 modulator project, MLPCN validation set, flow cytometry (AID 2523).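 For vesicle binding response: mean PE anti-B7-1 fluorescence of CD8+ cells relative to row control; 100% = QL9-loaded vesicles with DMSO vehicle in the same plate row.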 Conditions: 2C mouse CD8+ T cells, at 7 µM, stronger effect = lower value; double positive events: measured here: CD8+/vesicle+ event percentage.
Assay [2] concerns the target Integrin beta-1 (Homo sapiens) + Integrin alpha-4 (Homo sapiens) (UniProt P13612+P05556). As to the kind of experiment: inhibition of HUTS-21 binding to VLA-4, pilot screen, VLA-4 allosteric modulator project, U937 cells, HUTS-21 mAb, flow cytometry, validation set (AID 2674;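 active = inhibition above 50%, about 3 SD of the validation set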;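 note: antibody binding induced by the VLA-4 ligand LDV present at three times its Kd; 0% = LDV ligand with antibody and no compound and 100% = antibody without LDV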). Conditions: HUTS-21 LIBS mAb binding, at 6.7 µM, stronger effect = higher value, binding induced by LDV ligand.

The nature of assay [3]: superoxide lowering in aged yeast cells, pilot screen, validation compound set (AID 2706;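 active = superoxide response below 65% of plate, a cut near 3 SD across the whole screen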;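 note: yeast exposed to compound for one week at 30 degrees C before staining; 100% = mean of all compound wells on the same plate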). Conditions: S. cerevisiae aging, superoxide DHE fluorescence; at 10 µM, stronger effect = lower value.
For assay [4], the target named is Beta-adrenergic receptor kinase 1 (Homo sapiens) (UniProt P25098). Briefly: GRK2 binders displacing RNA aptamer, biochemical, validation, human GRK2, bead flow cytometry (AID 488806;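 active = aptamer binding inhibition above 30%, about 3 SD of noise from non-fluorescent compounds; inactive = inhibition at or below 30%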). Conditions: bead-bound GRK2, FAM-aptamer displacement, at 10 µM, stronger effect = higher value. For orientation: A flow cytometer gives signals particle by particle.
Beta-adrenergic receptor kinase 1 (Homo sapiens), sequence (P25098 whole entry, looked up): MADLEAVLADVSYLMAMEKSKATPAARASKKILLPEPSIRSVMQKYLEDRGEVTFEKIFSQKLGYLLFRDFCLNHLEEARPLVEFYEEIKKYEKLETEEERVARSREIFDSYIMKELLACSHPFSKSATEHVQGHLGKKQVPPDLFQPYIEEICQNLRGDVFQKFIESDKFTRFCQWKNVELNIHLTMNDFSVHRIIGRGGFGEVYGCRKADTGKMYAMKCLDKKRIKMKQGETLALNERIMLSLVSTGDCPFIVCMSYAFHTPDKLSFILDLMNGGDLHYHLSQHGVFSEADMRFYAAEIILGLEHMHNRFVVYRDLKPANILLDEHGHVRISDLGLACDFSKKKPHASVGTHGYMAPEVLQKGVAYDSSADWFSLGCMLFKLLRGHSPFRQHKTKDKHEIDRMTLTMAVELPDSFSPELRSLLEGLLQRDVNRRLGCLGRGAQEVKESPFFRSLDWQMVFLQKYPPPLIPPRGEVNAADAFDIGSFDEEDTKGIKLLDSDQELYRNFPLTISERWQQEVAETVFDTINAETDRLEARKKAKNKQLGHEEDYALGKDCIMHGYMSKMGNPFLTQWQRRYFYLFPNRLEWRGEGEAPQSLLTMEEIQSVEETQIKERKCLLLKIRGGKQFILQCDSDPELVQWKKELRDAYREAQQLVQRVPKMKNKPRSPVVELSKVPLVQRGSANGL
For assay [5], the target named is AP-2 complex subunit beta (Homo sapiens) (UniProt P63010). Briefly: inhibitors of arrestin peptide binding to AP2, pilot screen, biochemical, validation set, GST-AP2 beads, flow cytometry (AID 504541;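 active = inhibition above 54%, about 3 SD of non-fluorescent compounds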;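 note: AP2 carries R879A mutation and is captured from E. coli lysate; bead-bound FITC arrestin peptide fluorescence measuring arrestin peptide binding to AP2; 0% = DMSO wells and 100% = excess unlabeled arrestin peptide control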). Conditions: FITC arrestin peptide, at 10 µM, stronger effect = higher value, AP2 beta2 appendage fragment, R879A mutant.
AP-2 complex subunit beta (Homo sapiens), sequence (P63010 whole entry, looked up, the tested form may be a part, one chain of several): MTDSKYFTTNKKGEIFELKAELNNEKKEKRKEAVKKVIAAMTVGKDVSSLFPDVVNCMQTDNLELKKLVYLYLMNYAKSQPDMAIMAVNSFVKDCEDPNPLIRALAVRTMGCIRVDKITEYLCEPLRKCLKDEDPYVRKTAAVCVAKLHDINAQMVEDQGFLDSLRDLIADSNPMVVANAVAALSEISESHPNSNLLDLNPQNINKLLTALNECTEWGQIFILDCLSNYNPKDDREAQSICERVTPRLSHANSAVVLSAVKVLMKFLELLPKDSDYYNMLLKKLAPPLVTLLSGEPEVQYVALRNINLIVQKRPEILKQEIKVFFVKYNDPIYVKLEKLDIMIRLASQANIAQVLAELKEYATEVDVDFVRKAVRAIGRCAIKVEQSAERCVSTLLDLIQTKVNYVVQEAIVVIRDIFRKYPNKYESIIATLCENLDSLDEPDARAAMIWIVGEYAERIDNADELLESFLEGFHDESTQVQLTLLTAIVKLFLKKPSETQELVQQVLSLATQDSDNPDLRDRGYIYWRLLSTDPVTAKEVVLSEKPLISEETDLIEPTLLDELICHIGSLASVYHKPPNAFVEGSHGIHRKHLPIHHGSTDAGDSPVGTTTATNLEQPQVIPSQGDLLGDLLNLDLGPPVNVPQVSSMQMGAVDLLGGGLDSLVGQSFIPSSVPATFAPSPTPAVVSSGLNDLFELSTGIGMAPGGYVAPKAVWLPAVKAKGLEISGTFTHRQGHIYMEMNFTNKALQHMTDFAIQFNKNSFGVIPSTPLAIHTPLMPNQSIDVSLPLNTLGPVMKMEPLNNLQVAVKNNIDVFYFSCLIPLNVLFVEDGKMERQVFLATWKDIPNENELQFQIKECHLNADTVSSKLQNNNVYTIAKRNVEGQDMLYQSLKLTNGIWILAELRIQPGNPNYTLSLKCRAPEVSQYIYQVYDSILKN
Assay [6] is described as follows: yeast V-ATPase proton transport modulators, S. cerevisiae, pHLuorin, HTS validation (AID 504600; in the data active = response above about 15%;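 note: plate controls were DMSO for no effect and reference compound for full effect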). Conditions: S. cerevisiae pHLuorin cytosolic pH, at 10 µM, stronger effect = higher value.
In assay [7] the test system is anti-desmoglein-3 scFv antibody binding to human DSG3. Briefly: inhibitors of anti-DSG3 scFv binding to DSG3, pilot screen, biochemical, validation compound set, bead-based, flow cytometry (AID 588368;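 active = binding below the plate cutoff, the plate median minus 3 SD, with a reading above zero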;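 note: signal is the median channel fluorescence of bead-bound GFP antibody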). Conditions: Protein G beads, DSG3-Fc, scFv-GFP binding, at 10 µM, stronger effect = lower value.
Assay [8] is described as follows: inhibitors of fungal efflux pumps CDR1, CDR2, MDR1, pilot screen, validation compound set, multiplex, phenotypic (AID 588506;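 active = efflux inhibition above 0.42, the validation set average plus 4 SD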;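 note: Nile Red retained in cells so higher fluorescence means more efflux inhibition; 0 = negative control wells and 1 = enniatin B 25 µM full block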). Conditions: S. cerevisiae pump-expressing triplex, Nile Red efflux flow cytometry; at 10 µM; stronger effect = higher value; the pumps come from Candida albicans.
The target in assay [9] is ATP-binding cassette sub-family B member 6 (Homo sapiens) (UniProt Q9NP58). Briefly: ABCB6 transporter inhibitors, pilot screen, K562-ABCB6 cells, flow cytometry, validation set (AID 588550;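 active = inhibition above the screen-wide mean plus 3 SD, about 51%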;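 note: 0% = DMSO wells and 100% = benzethonium chloride 70 µM positive control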). Conditions: K562-ABCB6 porphyrin accumulation, 1 h, at 10 µM, stronger effect = higher value.
ATP-binding cassette sub-family B member 6 (Homo sapiens), sequence (Q9NP58 whole entry, looked up): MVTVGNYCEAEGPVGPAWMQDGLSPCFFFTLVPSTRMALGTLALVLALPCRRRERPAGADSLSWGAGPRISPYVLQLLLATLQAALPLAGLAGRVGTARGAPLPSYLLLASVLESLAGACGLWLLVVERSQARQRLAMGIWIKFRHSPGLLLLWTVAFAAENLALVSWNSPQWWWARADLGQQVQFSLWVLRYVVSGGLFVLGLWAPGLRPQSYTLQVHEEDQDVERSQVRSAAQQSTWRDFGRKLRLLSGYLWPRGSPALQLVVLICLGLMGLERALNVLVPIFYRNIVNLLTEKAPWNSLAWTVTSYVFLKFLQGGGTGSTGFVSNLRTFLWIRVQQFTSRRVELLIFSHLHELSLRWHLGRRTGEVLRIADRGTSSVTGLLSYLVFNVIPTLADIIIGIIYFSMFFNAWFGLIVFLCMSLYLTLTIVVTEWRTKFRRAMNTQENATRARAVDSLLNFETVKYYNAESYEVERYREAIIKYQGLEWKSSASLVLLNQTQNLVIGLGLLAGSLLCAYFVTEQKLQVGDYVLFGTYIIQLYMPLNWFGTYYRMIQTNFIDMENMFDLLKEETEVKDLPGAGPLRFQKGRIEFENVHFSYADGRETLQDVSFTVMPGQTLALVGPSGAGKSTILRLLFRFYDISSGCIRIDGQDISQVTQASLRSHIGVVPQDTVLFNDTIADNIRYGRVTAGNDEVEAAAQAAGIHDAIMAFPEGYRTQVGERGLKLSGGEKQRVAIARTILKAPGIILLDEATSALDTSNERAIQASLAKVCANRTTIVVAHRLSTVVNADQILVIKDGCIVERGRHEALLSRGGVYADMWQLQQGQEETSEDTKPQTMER
Assay [10] can be described thus: promoters of myeloid differentiation in arrested cells, primary screen, cell-based, GFP/MAC1 double positive, flow cytometry, validation set (AID 588685;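 active = differentiation response of at least 50%, scaled between solvent and reference control, from cells with both markers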;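 note: compound exposure lasts four days before antibody staining and flow analysis; 0% = DMSO wells and 100% = 5 µM fulvestrant positive control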). Conditions: ER-HoxA9 marrow cells, stronger effect = higher value, normalized: vehicle 0, fulvestrant 100.

Integrin beta-1 (Homo sapiens) + Integrin alpha-4 (Homo sapiens), sequence (P05556 whole entry, looked up): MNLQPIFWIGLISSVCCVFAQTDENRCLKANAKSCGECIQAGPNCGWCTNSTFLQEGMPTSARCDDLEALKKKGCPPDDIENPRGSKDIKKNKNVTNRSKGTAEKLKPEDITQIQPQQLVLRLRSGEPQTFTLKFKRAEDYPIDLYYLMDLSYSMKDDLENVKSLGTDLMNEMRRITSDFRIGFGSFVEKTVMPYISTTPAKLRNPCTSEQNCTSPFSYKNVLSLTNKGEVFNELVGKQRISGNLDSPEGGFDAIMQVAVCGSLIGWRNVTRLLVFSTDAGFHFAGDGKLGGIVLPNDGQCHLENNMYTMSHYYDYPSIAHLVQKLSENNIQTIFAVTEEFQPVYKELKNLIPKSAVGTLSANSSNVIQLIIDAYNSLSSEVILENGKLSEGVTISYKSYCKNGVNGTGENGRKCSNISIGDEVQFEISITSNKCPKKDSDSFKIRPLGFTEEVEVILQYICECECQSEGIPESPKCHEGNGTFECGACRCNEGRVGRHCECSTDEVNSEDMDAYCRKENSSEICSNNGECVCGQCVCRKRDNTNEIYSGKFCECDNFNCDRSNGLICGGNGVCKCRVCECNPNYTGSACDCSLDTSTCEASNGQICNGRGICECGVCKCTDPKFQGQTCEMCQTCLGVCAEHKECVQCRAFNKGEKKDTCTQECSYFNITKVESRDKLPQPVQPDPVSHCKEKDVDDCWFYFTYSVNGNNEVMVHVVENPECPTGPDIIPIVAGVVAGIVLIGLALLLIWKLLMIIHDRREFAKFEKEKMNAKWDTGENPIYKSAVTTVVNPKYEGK
Integrin beta-1 (Homo sapiens) + Integrin alpha-4 (Homo sapiens), sequence (P13612 whole entry, looked up): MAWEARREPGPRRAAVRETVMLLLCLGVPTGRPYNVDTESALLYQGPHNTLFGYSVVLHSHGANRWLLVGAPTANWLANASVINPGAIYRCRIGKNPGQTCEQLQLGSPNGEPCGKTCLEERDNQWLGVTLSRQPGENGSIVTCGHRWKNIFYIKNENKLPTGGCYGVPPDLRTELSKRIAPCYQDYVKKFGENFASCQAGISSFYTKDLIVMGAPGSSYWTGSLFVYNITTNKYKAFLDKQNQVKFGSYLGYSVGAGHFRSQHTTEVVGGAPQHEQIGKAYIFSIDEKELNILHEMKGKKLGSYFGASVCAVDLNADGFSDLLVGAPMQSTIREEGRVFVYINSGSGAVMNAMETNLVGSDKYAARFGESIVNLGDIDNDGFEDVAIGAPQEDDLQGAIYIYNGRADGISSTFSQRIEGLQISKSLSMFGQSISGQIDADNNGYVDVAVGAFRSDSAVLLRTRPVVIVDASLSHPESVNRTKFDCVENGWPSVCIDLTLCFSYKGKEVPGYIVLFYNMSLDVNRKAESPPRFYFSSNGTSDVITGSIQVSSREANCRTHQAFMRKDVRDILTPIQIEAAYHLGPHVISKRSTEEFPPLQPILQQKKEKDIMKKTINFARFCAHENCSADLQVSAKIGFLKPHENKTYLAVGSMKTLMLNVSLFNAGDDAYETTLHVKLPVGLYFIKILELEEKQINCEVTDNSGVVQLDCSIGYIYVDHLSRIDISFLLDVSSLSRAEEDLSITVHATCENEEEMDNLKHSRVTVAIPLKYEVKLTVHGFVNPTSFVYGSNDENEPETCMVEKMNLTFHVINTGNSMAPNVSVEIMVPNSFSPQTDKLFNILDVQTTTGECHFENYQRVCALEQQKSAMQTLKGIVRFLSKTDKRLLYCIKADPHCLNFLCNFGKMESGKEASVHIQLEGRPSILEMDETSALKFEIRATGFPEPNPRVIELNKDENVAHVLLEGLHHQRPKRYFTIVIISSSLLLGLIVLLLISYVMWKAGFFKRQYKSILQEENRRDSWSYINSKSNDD

In assay [1], `CN(C)C(=O)C(CCN1CCC(O)(c2ccc(Cl)cc2)CC1)(c1ccccc1)c1ccccc1` had a double positive events of 70.4%. In addition, in assay [1], the vesicle binding response is 180% (inactive). Besides, the inhibition in assay [2] is 44% (inactive); in assay [5], 2.98% (inactive); in assay [9], 2% (inactive). Besides, the superoxide response (% of plate) in assay [3] is 86.8% (inactive). Further, the aptamer binding inhibition in assay [4] was 1% (inactive). Further, the response in assay [6] is 6.9% (inactive). For the same compound, the binding (% of control) in assay [7] is 104% (inactive). In [8], the efflux inhibition (fraction of control) is 0.08 (inactive). Moreover, in assay [10], the differentiation response is -3.02% (inactive).
Turning to `CC(=Nc1ccccc1)C1=C(O)CCCC1=O`, in [1], the double positive events turned out to be 61.6%. Further, the vesicle binding response in [1] is 312% (inactive). Also, the figures for the inhibition in assay [2], in [5] and in assay [9] were 13.8% (inactive), -9.14% (inactive) and 0% (inactive), respectively. Also, in assay [3], the superoxide response (% of plate) is 104% (inactive). For the same compound, the aptamer binding inhibition in assay [4] is 1% (inactive). In [6], the response is 8.27% (inactive). Further, the binding (% of control) in [7] is 97.7% (inactive). Also, the efflux inhibition (fraction of control) in [8] was -0.24 (inactive). Further, the differentiation response in assay [10] was -21.2% (inactive).
In turn, `COc1ccc2[nH]c(C)c(CN3CCC(C)CC3)c(=O)c2c1` returned a double positive events in assay [1] of 50.2%. Moreover, the vesicle binding response in assay [1] was 154% (inactive). Besides, the inhibition is -14.2% (inactive) in assay [2], -1.75% (inactive) in [5] and 2% (inactive) in [9]. Also, the superoxide response (% of plate) in assay [3] is 100% (inactive). Besides, the aptamer binding inhibition in assay [4] was 2% (inactive). Moreover, the response in [6] was 4.29% (inactive). Also, the binding (% of control) in [7] is 98.5% (inactive). In assay [8], the efflux inhibition (fraction of control) was 0.1 (inactive). In assay [10], the differentiation response was -5.05% (inactive).
For the compound `Cc1ccc2nc3c(cc(C(=O)NCC4CCCO4)c(=N)n3CCCOC(C)C)c(=O)n2c1` (centres undefined), in assay [1], the double positive events was 62.1%. The vesicle binding response in assay [1] is 176% (inactive). For the same compound, the inhibition in assay [2] is 9.09% (inactive); in assay [5], -3.18% (inactive); in assay [9], 14% (inactive). In addition, in assay [3], the superoxide response (% of plate) is 82.4% (inactive). For the same compound, the aptamer binding inhibition in [4] is 0% (inactive). Further, the response in [6] was -20.8% (inactive). For the same compound, the binding (% of control) in [7] is 100% (inactive). In addition, the efflux inhibition (fraction of control) in assay [8] was 0.33 (inactive). Further, the differentiation response in [10] is -24.4% (inactive).
`COc1ccc(-c2coc3cc(OC(=O)N4CCOCC4)ccc3c2=O)cc1` returned a double positive events in assay [1] of 62.6%. Further, the vesicle binding response in [1] is 185% (inactive). In addition, the inhibition in [2] was -9.57% (inactive); in assay [5], -9.14% (inactive); in assay [9], 10% (inactive). In addition, the superoxide response (% of plate) in [3] is 105% (inactive). Besides, in assay [4], the aptamer binding inhibition is -3% (inactive). Besides, in assay [6], the response is 4.61% (inactive). Besides, the binding (% of control) in assay [7] was 109% (inactive). In [8], the efflux inhibition (fraction of control) is -0.16 (inactive). For the same compound, in assay [10], the differentiation response is 19.2% (inactive).
Regarding `Oc1ccc(/C=C/c2cc(O)cc(O)c2)cc1`, the double positive events in assay [1] was determined as 52.4%. In assay [1], the vesicle binding response was 225% (inactive). For the same compound, the inhibition is -6.77% (inactive) in assay [2], 7.43% (inactive) in assay [5] and 6% (inactive) in assay [9]. The superoxide response (% of plate) in assay [3] is 96.3% (inactive). The aptamer binding inhibition in [4] is 2% (inactive). Besides, the response in [6] is -1.9% (inactive). In addition, the binding (% of control) in [7] is 97.2% (inactive). Further, in assay [8], the efflux inhibition (fraction of control) is -0.43 (inactive). Besides, the differentiation response in assay [10] was -16.4% (inactive).
In [1], `Cc1ccsc1/C=N\NC(=O)c1ccc2c(c1)OCO2` had a double positive events of 62.5%. Besides, the vesicle binding response in assay [1] is 183% (inactive). Also, the inhibition was 10.9% (inactive) in [2], 11.1% (inactive) in [5] and 7% (inactive) in assay [9]. Besides, the superoxide response (% of plate) in assay [3] was 97% (inactive). Moreover, the aptamer binding inhibition in assay [4] is 3% (inactive). The response in [6] was 1.01% (inactive). The binding (% of control) in assay [7] is 99.5% (inactive). Also, in [8], the efflux inhibition (fraction of control) was -0.12 (inactive). In assay [10], the differentiation response is 1.41% (inactive).
With `CC1(C)Cc2nc3oc4c(NCc5ccccc5)ncnc4c3cc2CO1`, in [1], the double positive events amounted to 49.8%. Further, the vesicle binding response in [1] was 183% (inactive). Besides, the inhibition was 4.42% (inactive) in [2], -8.27% (inactive) in [5] and 5% (inactive) in assay [9]. Besides, in [3], the superoxide response (% of plate) is 95.3% (inactive). Also, the aptamer binding inhibition in assay [4] was -2% (inactive). Also, the response in [6] is -4.11% (inactive). Moreover, the binding (% of control) in [7] is 105% (inactive). In addition, the efflux inhibition (fraction of control) in assay [8] is -0.2 (inactive). For the same compound, the differentiation response in assay [10] is 0% (inactive).
In the case of `COc1ccc(-c2c(C)c3ccc(OCC(C)=O)cc3oc2=O)cc1`, in assay [1], the double positive events was 46.6%. In addition, the vesicle binding response in [1] is 128% (inactive). The figures for the inhibition in [2], in assay [5] and in [9] were 3.49% (inactive), -9.08% (inactive) and 9% (inactive), respectively. Further, the superoxide response (% of plate) in [3] was 113% (inactive). Further, the aptamer binding inhibition in [4] was 6% (inactive). Further, in [6], the response was -2.13% (inactive). In [7], the binding (% of control) is 103% (inactive). Moreover, the efflux inhibition (fraction of control) in assay [8] was -0.05 (inactive). In assay [10], the differentiation response is 3.03% (inactive).
`Cc1nc(N[C@@H](Cc2c[nH]c3ccccc23)C(=O)O)c2oc3ccccc3c2n1`: in assay [1], the double positive events came to 62.1%. Further, the vesicle binding response in [1] was 218% (inactive). In addition, the values for the inhibition in assay [2], in [5] and in [9] were -0.24% (inactive), -8.46% (inactive) and 9% (inactive), respectively. In addition, the superoxide response (% of plate) in [3] is 104% (inactive). In [4], the aptamer binding inhibition was 0% (inactive). In addition, in assay [6], the response was -0.92% (inactive). In addition, the binding (% of control) in [7] was 102% (inactive). Further, the efflux inhibition (fraction of control) in [8] was -0.24 (inactive). In addition, the differentiation response in assay [10] is -9.89% (inactive).
Regarding `O=C(CNC(=O)OCc1ccccc1)NC1CCCCCC1`, the double positive events in [1] was 55.1%. In [1], the vesicle binding response was 201% (inactive). Further, the inhibition is 10% (inactive) in [2], 1.41% (inactive) in assay [5] and 12% (inactive) in assay [9]. For the same compound, the superoxide response (% of plate) in [3] is 90.8% (inactive). The aptamer binding inhibition in assay [4] was 4% (inactive). For the same compound, the response in [6] was 11.3% (inactive). For the same compound, in [7], the binding (% of control) was 99.1% (inactive). Moreover, the efflux inhibition (fraction of control) in [8] was -0.05 (inactive). Further, the differentiation response in assay [10] was 6.26% (inactive).
For the compound `O=C(O)c1cc(-c2ccccc2)nc2ccccc12`, the double positive events in [1] worked out at 62%. In addition, the vesicle binding response in assay [1] is 151% (inactive). The inhibition in assay [2] was 23.1% (inactive); in assay [5], 27.6% (inactive); in [9], -2% (inactive). For the same compound, the superoxide response (% of plate) in assay [3] was 98.3% (inactive). Moreover, the aptamer binding inhibition in [4] is 4% (inactive). Further, in assay [6], the response is -5.56% (inactive). Also, in [7], the binding (% of control) was 96.2% (inactive). Also, the efflux inhibition (fraction of control) in [8] was 0.1 (inactive). Moreover, the differentiation response in [10] was 6.26% (inactive).
Take `CCNCCC(CCC(C)C)c1ccc2c(c1)OCO2` (centres undefined): the double positive events in assay [1] came to 54.2%. In assay [1], the vesicle binding response was 233% (inactive). The inhibition in assay [2] was 9.09% (inactive); in assay [5], -9.39% (inactive); in [9], -3% (inactive). For the same compound, in [3], the superoxide response (% of plate) was 103% (inactive). Further, in assay [4], the aptamer binding inhibition is -1% (inactive). Besides, in [6], the response is -1.01% (inactive). The binding (% of control) in [7] is 96.9% (inactive). The efflux inhibition (fraction of control) in [8] was -0.16 (inactive). Besides, in assay [10], the differentiation response is 9.49% (inactive).
As to `Cc1ccc2[nH]c3c(=O)n(CCCN4CCN(C)CC4)cnc3c2c1`, the double positive events in assay [1] turned out to be 60.7%. The vesicle binding response in [1] was 195% (inactive). Also, the inhibition is 7.22% (inactive) in assay [2], 24.8% (inactive) in assay [5] and 12% (inactive) in assay [9]. Besides, the superoxide response (% of plate) in [3] is 99.9% (inactive). The aptamer binding inhibition in assay [4] was 4% (inactive). In addition, the response in [6] was -6.94% (inactive). In [7], the binding (% of control) is 99.3% (inactive). Besides, the efflux inhibition (fraction of control) in [8] was -0.2 (inactive). The differentiation response in assay [10] was 30.5% (inactive).
